Source: PubChem BioAssay (EPA / NIEHS)
“And” between values parts separate entries of the source, which are not always exact repeats. Identical values can stand only once. A structure can be active in one record and inactive in another. The source made the active and inactive calls. The calls were made as follows: active = hit-call score of the fitted dose curve at least 0.9, where 1 is the maximum; inactive = score below 0.9.

What follows are molecules tested on C-C motif chemokine 2 (Homo sapiens) (UniProt P13500) (assay: BSK_KF3CT_MCP1: BioMAP Diversity Plus: KF3CT Assay for Monocyte Chemoattractant Protein 1 (MCP1/CCL2) Biomarker Activity (AID 2283073)). Settings: primary human keratinocytes with fibroblasts; actives raise or lower the signal.
Method in brief: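 ELISA readout of MCP-1 after 24 h chemical dosing of a human skin primary co-culture of keratinocytes and foreskin fibroblasts. Activity was fitted in both directions against DMSO.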

Compound	outcome	AC50
O=C(Cl)C(F)(F)C(F)(F)C(F)(F)C(F)(F)C(F)(F)C(F)(F)F	inactive	
Cc1cc(O)c(C(C)(C)C)cc1C(C)(C)C		3.37 µM (active)
FC(F)(F)C(F)(F)C(F)(F)CC1CO1 (stereo not drawn)	inactive	
O=C(O)C(F)(F)C(F)(F)C(F)(F)C(=O)O	inactive	
Cc1cnccn1	inactive	
CN(C(=O)C(F)(F)C(F)(F)C(F)(F)F)[Si](C)(C)C	inactive	
Brc1nc2ccccc2s1	inactive	
CCN(CC)c1ccc2c(c1)Oc1cc(N(CC)CC)ccc1C21OC(=O)c2ccccc21	inactive	
NC(O)(C(F)(F)F)C(F)(F)F	inactive	
O=C(O)C(F)(F)OC(F)(F)C(F)(F)OC(F)(F)C(F)(F)OC(F)(F)F	inactive	
O=C(O)C(F)(F)C(F)(F)C(F)(F)C(F)(F)C(F)(F)C(F)(F)C(F)F	inactive	
NC(=O)C(F)(F)C(F)(F)C(F)(F)C(F)F	inactive	
OC(O)C(F)(F)C(F)(F)F	inactive	
COC(F)(C(F)F)C(F)(F)F (stereo not drawn)	inactive	
Cc1ccc(O)c(-n2nc3ccccc3n2)c1	inactive	
CCN=C1C=CC(=C(c2ccc(N(CC)CC)cc2)c2ccc(N(CC)CC)cc2)c2ccccc21		3.2 µM (active) and 2.66 µM (active)
NC(=O)C(F)(F)C(F)(F)C(F)(F)C(F)(F)C(F)(F)C(F)(F)C(F)(F)F	inactive	
FC(F)(F)C(F)(F)C(F)(F)C(F)(F)C(F)(F)C(F)(F)C(F)(F)CCI	inactive	3.94 µM (active)
Cc1ccc(S(=O)(=O)C(I)I)cc1		2.71 µM (active)
OCCCC(F)(F)C(F)(F)C(F)(F)C(F)(F)C(F)(F)C(F)(F)C(F)(F)C(F)(F)F		11 µM (active) and 8.31 µM (active)
NC(=O)C(F)(F)C(F)(F)C(F)(F)C(F)(F)C(N)=O	inactive	
O=C(O)CCC(F)(F)C(F)(F)C(F)(F)F	inactive	

The molecules below were run on Matrix Metallopeptidase 9 (MMP9), MMP9 (gene 4318) (assay: BSK_KF3CT_MMP9: BioMAP Diversity Plus: KF3CT Assay for Matrix Metallopeptidase 9 (MMP9) Biomarker Activity (AID 2283074;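 as to AC50: MMP9 protein level quantified by ELISA in the co-culture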)). Settings: primary human keratinocytes with fibroblasts; actives raise or lower the signal.
Method in brief: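 Human keratinocyte and foreskin fibroblast co-culture exposed to chemicals for 24 h; MMP9 biomarker measured by ELISA, bidirectional fitting relative to DMSO; cytotoxicity tracked by SRB total protein staining in parallel cultures.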

Compound	outcome	AC50
O=S(=O)(OCC(F)(F)F)C(F)(F)C(F)(F)C(F)(F)C(F)(F)F	inactive	
C=CC(=O)OCC(F)(F)C(F)(F)C(F)(F)C(F)(F)C(F)(F)C(F)(F)C(F)(F)C(F)F	inactive	
NS(=O)(=O)C(F)(F)C(F)(F)C(F)(F)C(F)(F)C(F)(F)C(F)(F)F	inactive	14.6 µM (active)
CC(C)CCCC(C)CCO (stereo not drawn)		36.4 µM (active)
CCN(CC)c1ccc(C=O)cc1	inactive	
O=C=Nc1cccc2c(N=C=O)cccc12	inactive	
C=CC(=O)OCCC(F)(F)C(F)(F)C(F)(F)C(F)(F)F	inactive	
OCCCCC(F)(F)C(F)(F)C(F)(F)C(F)(F)F	inactive	
O=C(O)CCC(F)(F)C(F)(F)C(F)(F)C(F)(F)C(F)(F)C(F)(F)C(F)(F)F	inactive	
CCN(CC)c1ccc(N=Nc2ccccc2)cc1		9.24 µM (active)
O=S(=O)(Cl)C(F)(F)C(F)(F)C(F)(F)C(F)(F)C(F)(F)C(F)(F)C(F)(F)C(F)(F)F		30 µM (active) and 51.1 µM (active)
O=C(Cl)C(F)(F)C(F)(F)C(F)(F)C(F)(F)C(F)(F)C(F)(F)F	inactive	18.3 µM (active)
Cc1cc(O)c(C(C)(C)C)cc1C(C)(C)C		5.96 µM (active)
FC(F)(F)C(F)(F)C(F)(F)CC1CO1 (stereo not drawn)	inactive	
O=C(O)C(F)(F)C(F)(F)C(F)(F)C(=O)O	inactive	
Cc1cnccn1	inactive	
CN(C(=O)C(F)(F)C(F)(F)C(F)(F)F)[Si](C)(C)C	inactive	

Compound	outcome	AC50
Brc1nc2ccccc2s1	inactive	
CCN(CC)c1ccc2c(c1)Oc1cc(N(CC)CC)ccc1C21OC(=O)c2ccccc21	inactive	
NC(O)(C(F)(F)F)C(F)(F)F	inactive	
O=C(O)C(F)(F)OC(F)(F)C(F)(F)OC(F)(F)C(F)(F)OC(F)(F)F	inactive	
O=C(O)C(F)(F)C(F)(F)C(F)(F)C(F)(F)C(F)(F)C(F)(F)C(F)F	inactive	
NC(=O)C(F)(F)C(F)(F)C(F)(F)C(F)F	inactive	
OC(O)C(F)(F)C(F)(F)F	inactive	
COC(F)(C(F)F)C(F)(F)F (stereo not drawn)	inactive	
Cc1ccc(O)c(-n2nc3ccccc3n2)c1	inactive	
CCN=C1C=CC(=C(c2ccc(N(CC)CC)cc2)c2ccc(N(CC)CC)cc2)c2ccccc21		1.61 µM (active) and 1.54 µM (active)
NC(=O)C(F)(F)C(F)(F)C(F)(F)C(F)(F)C(F)(F)C(F)(F)C(F)(F)F	inactive	
FC(F)(F)C(F)(F)C(F)(F)C(F)(F)C(F)(F)C(F)(F)C(F)(F)CCI	inactive	
Cc1ccc(S(=O)(=O)C(I)I)cc1		5.24 µM (active)
OCCCC(F)(F)C(F)(F)C(F)(F)C(F)(F)C(F)(F)C(F)(F)C(F)(F)C(F)(F)F		9.36 µM (active) and 10.8 µM (active)
NC(=O)C(F)(F)C(F)(F)C(F)(F)C(F)(F)C(N)=O	inactive	
O=C(O)CCC(F)(F)C(F)(F)C(F)(F)F	inactive	
